Drawing on PubChem BioAssay (NCI), this text covers growth for 13 compounds.

This is part of a sample that, as a whole, favours compounds with a hit. Of some 83,000 tested, about 20% had one in any assay.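 96-well plates, one dose, 48 hours. Percent growth reported; active if below 10.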 Unmarked numbers belong to inactive results. Activity calls are given as the source filed them.

Common to all, as to assay: NCI-60 one-dose screen, 48 h (100 = growth as untreated, 0 = no growth, -100 = all killed)
Holding throughout (settings): 10 µM unless noted

Test [1] relates to SR leukemia.
The test system of test [2] is RPMI-8226 leukemia.
Test [3] has as its system OVCAR-8 ovarian.
Test [4] deals with OVCAR-5 ovarian.
Test [5] relates to OVCAR-4 ovarian.
Test [6] deals with SK-OV-3 ovarian.
Test [7] has as its system IGROV1 ovarian.
The test system of test [8] is OVCAR-3 ovarian.
For test [9], the system named is HS 578T breast.
Test [10] has as its system NCI/ADR-RES ovarian.

Turning to `C=CCSC1=NC2C(N(CC)C(=O)N2CC)N1/N=C/C=C/c1ccccc1OC` (stereo not given), the growth in test [1] is 16.9%; in [2], 53.7%; in [3], 83.5%; in test [4], 105%; in test [5], 79.9%; in test [6], 99.8%. Moreover, the growth in test [7] was 69%; in [8], 54.6%; in [9], 82.4%; in test [10] it was 53.3%.
Turning to `COC(=O)N1CCN(CCNCc2ccc(NC(=O)c3ccc(C)c(C#Cc4cnc5cccnn45)c3)cc2C(F)(F)F)CC1`, the growth is -7.7% (active) in test [1]; -6.11% (active) in test [2]; 31.6% in test [3]; 46.2% in test [4]; 31.1% in [5]; 83.1% in [6]. Besides, the growth in [7] is 11.3%; in [8] it was 64.8%; in test [9], -2.16% (active); in test [10] it was 6.71% (active).
For the compound `Cc1[nH]c(C(=O)Nc2ccccc2OCc2cccc(C(=O)NC3CCNC3)c2)c(Cl)c1Cl` (stereo not given), the growth is -0.792% (active) in test [1]; -10% (active) in test [2]; -37% (active) in test [3]; 45.3% in [4]; 68.3% in [5]; 107% in test [6]. Besides, the growth is 31.2% in test [7], -26.7% (active) in test [8], 87.6% in test [9] and 67.1% in [10].
Consider `CC(=O)OC[C@]12CC[C@@H](C(=O)/C=C/c3cccnc3)[C@@H]1[C@H]1CC[C@@H]3[C@@]4(C)CC[C@H](OC(C)=O)C(C)(C)[C@@H]4CC[C@@]3(C)[C@]1(C)CC2`, for which the growth in test [1] is 6.42% (active); in test [2], -5.49% (active); in test [3], 23.2%; in [4], 15.1%; in [5] it was 21.9%; in test [6] it was 65.8%. Further, the growth is -12.9% (active) in test [7], 8.9% (active) in test [8], 14.5% in test [9] and -14.2% (active) in [10].
Consider `CCOc1cccc(/C(N)=N/C(N)=N/c2nc3ccccc3s2)c1`, for which the growth in [1] is 6.28% (active); in test [2], 77.3%; in test [3], 68.8%; in [4] it was 98.8%; in [5], 95.1%; in test [6], 132%. The growth is 56% in [7], 104% in test [8], 96.3% in test [9] and 49.7% in test [10].
As to `NC1C2CCC1CN(c1cnc(C(=O)Nc3cc(F)cc4cccnc34)cn1)C2` (stereo not given), the growth was 5.29% (active) in test [1]; 57% in test [2]; 86% in [3]; 66.7% in test [4]; 18.5% in test [5]; 97.1% in test [6]. For the same compound, the growth is 16.3% in test [7], 46.3% in [8], 68.8% in test [9] and 79.4% in test [10].
For `CCCCN1C(=O)/C(=c2\sc3n(c2=O)C2C(NN=3)N(CC)C(=O)N2CC)c2cccc(C)c21` (stereo not given), the growth in [1] is 15.1%; in test [2], 20.3%; in [3], 44.6%; in test [4], 50.9%; in [5] it was 53.8%; in test [6], 82%. In addition, the growth in test [7] was 34.7%; in test [8] it was 28.9%; in [9], 34.4%; in [10], 24.6%.
Regarding `CN1CCN(c2ccc(Nc3nc(NCCCNS(=O)(=O)c4ccc(F)cc4)c4sccc4n3)cc2)CC1`, the growth is 7.3% (active) in [1]; 12.5% in test [2]; 77.3% in [3]; 86.7% in test [4]; 60% in test [5]; 115% in test [6]. Also, the growth in [7] is 81.6%; in test [8], 97.4%; in [9], 55.6%; in test [10], 87.8%.
Take `COc1ccc(CC(C)=C(c2ccc(OCCN3CCCC3)cc2)c2ccc(OCCN3CCCC3)cc2)cc1`: the growth in test [1] was -34% (active); in test [2] it was -21.7% (active); in [3] it was -81.6% (active); in [4] it was -91.1% (active); in [5], -86.9% (active); in [6], -88% (active). The growth in test [7] was -76.5% (active); in test [8], -81% (active); in [9], -47.3% (active); in test [10], -80.5% (active).
`O=S(=O)(NCCCNc1nccc(-c2[nH]c(-c3ccccc3)nc2-c2ccc(F)c(O)c2)n1)c1cccc(F)c1`: the growth was 36.7% in test [1]; 45% in test [2]; 82% in test [3]; 147% in test [4]; 108% in [5]; 113% in test [6]. The growth in [7] was 105%; in test [8], 123%; in [9], 101%; in test [10] it was 103%.
`O=C(NNc1nc2cc(F)cc(F)c2n2cccc12)c1cccnn1`: the growth in test [1] is 14.8%; in test [2] it was 11.8%; in test [3], 19%; in [4], 46.3%; in [5] it was 4.96% (active); in test [6], -1.52% (active). Also, the growth is 13.5% in test [7], 14% in test [8], 32% in test [9] and 0.935% (active) in [10].
For `CN1CCN(c2ccc(Nc3nc(NCCCNS(=O)(=O)c4cccc(F)c4)c4sccc4n3)cc2)CC1`, the growth in test [1] is 9.04% (active); in [2] it was 7.54% (active); in [3], 50.2%; in [4] it was 73.4%; in test [5] it was 18.3%; in test [6], 115%. Also, the growth in test [7] was 68.9%; in test [8] it was 9.74% (active); in test [9] it was 50.4%; in test [10] it was 70.8%.
With `CCCC/C(=C\c1ccc(O)c(O)c1)C(=O)NC(Cc1ccccc1)C(=O)C(=O)NCCc1ccc(OC)cc1` (stereo not given), the growth in test [1] is 105%; in test [2], 89.7%; in test [3] it was 97.2%; in test [4], 99.3%; in [5], 92.7%; in test [6], 105%. Further, the growth is 96.8% in test [7], 93.7% in test [8], 91.8% in [9] and 101% in test [10].
